{
  "source": "PubChem BioAssay (NCI)",
  "note": "This is part of a sample that, as a whole, favours compounds with a hit. Of some 83,000 tested, about 20% had one in any assay.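 Growth was measured after 48 h exposure to one concentration of compound in 96-well plates. Values under 10 count as active.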 Activity calls are given as the source filed them.",
  "data": [
    {"test_system": "UACC-257 melanoma", "experiment": "NCI-60 one-dose screen, 48 h (100 = growth as untreated, 0 = no growth, -100 = all killed)", "settings": "10 µM unless noted", "values": [
      {"compound": "Cn1ncc(Cl)c1-c1cc(C(=O)N[C@H](CN)Cc2ccc(F)c(F)c2)oc1Cl", "growth": "-89.4% (active)"},
      {"compound": "CC[C@H](Nc1ncnc2nc[nH]c12)c1nc2cccc(F)c2c(=O)n1-c1ccccc1", "growth": "39.9% (inactive)"},
      {"compound": "COc1ccc(C(=O)c2cc(OC)c(OC)c(OC)c2)cc1/C=C/C(=O)c1ccc(F)cc1", "growth": "86.6% (inactive)"},
      {"compound": "CCN1CCN(CCCN(C[C@H]2Cc3ccccc3CN2)[C@H]2CCCc3cccnc32)CC1", "growth": "80.4% (inactive)"},
      {"compound": "C=CCn1c(=O)c2cnc(Nc3ccc(N4CCN(C)CC4)cc3)nc2n1-c1cccc(C(C)(C)O)n1", "growth": "46.1% (inactive)"}
    ]},
    {"test_system": "M14 melanoma", "experiment": "NCI-60 one-dose screen, 48 h (100 = growth as untreated, 0 = no growth, -100 = all killed)", "settings": "10 µM unless noted", "values": [
      {"compound": "C=CCC(=O)N[C@H](/C=C/C(=O)O)Cc1ccc(-c2cc(Cl)cc(Cl)c2)cc1", "growth": "92.2% (inactive)"},
      {"compound": "CCN1CCN(c2cc(C)nc(N(CCCNc3ccnc4cc(Cl)ccc34)Cc3cccs3)n2)CC1", "growth": "-84% (active)"},
      {"compound": "COC(=O)CCCNc1c(-c2c(O)c(O)cc3c(O)c(-c4c(C)cc5c(-c6nc7ccccn7c6NCCCC(=O)OC)c(O)c(O)cc5c4O)c(C)cc23)nc2ccccn12", "growth": "60.3% (inactive)"},
      {"compound": "Cn1ncc(Cl)c1-c1cc(C(=O)N[C@H](CN)Cc2ccc(F)c(F)c2)oc1Cl", "growth": "-78.5% (active)"},
      {"compound": "O=c1[nH]c(N2CCOCC2)nc2scc(-c3ccccc3)c12", "growth": "98.9% (inactive)"},
      {"compound": "Cc1cc2c(-c3nc4ccccn4c3NC3CCCCC3)c(O)c(O)cc2c(O)c1-c1c(C)cc2c(-c3nc4ccccn4c3NC3CCCCC3)c(O)c(O)cc2c1O", "growth": "16.5% (inactive)"},
      {"compound": "CC(C)C1CCC(C)C(C2(C#N)C(N)=NC(N)=C2C#N)C1=O", "note": "(configuration not stated)", "growth": "96.1% (inactive)"}
    ]}
  ]
}
